Source: PubChem BioAssay (National Center for Advancing Translational Sciences (NCATS))
Compounds with a hit are over-represented: about 9.2% of the library has one in this group of screens.
ELG1 genotoxic: qHTS screen for small molecules that induce genotoxicity in human embryonic kidney (HEK293T) cells expressing luciferase-tagged ELG1. Potency, µM (top dose mostly 46 µM), without a hit: top-dose activity change, positive = activation, usual class: activators. actives 1.3% (n = 330,000). HEK293T ELG1-luciferase reporter, luminescence, 16 h. AID 504466, 2011; note: % of control where 0% means no effect; nearly all actives have a fitted effect of over 60% in size
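Step 1: seed 2,000 HEK293T ELG1-luciferase cells per well. Step 2: add compound or DMSO, incubate 16 hr at 37 °C. Step 3: ONE-Glo, 30 min at room temperature, read luminescence.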
ELG1 repair inh: qHTS screen for small molecules that inhibit ELG1-dependent DNA repair in human embryonic kidney (HEK293T) cells expressing luciferase-tagged ELG1; HEK293T ELG1-luciferase reporter, luminescence, 16 h; DNA damage induced by 5-fluorouridine; Potency, µM (top dose mostly 46.1 µM), for inactives: at the top dose activity change, negative = inhibition, most hits filed as inhibitors; actives 2.3% (n = 330,000); AID 504467, 2011; note: % is set by controls: 0 for no effect and ±100 for the full control effect; nearly all actives have a fitted effect of over 55% in size
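5-Fluorouridine DNA damage + compound/DMSO, 2,000 cells/well, 16 h, 37 °C/5% CO2. ONE-Glo, 30 min RT, luminescence. Readout = decrease in reporter signal.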
FLuc counter: qHTS profiling assay for firefly luciferase inhibitor/activator using purifed enzyme and Km concentrations of substrates (counterscreen for miR-21 project). purified FLuc, Km substrates, luminescence inhibition. Potency, µM (top dose mostly 57.5 µM), for the others: at the top dose activity change, negative = inhibition, actives largely listed as inhibitors. actives 6.9% (n = 360,000). AID 588342, 2011;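 note: plate controls were vehicle for no effect and reference inhibitor for full effect; nearly all actives have a fitted effect of over 55% in size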
Target sequence (P08659 whole entry, looked up): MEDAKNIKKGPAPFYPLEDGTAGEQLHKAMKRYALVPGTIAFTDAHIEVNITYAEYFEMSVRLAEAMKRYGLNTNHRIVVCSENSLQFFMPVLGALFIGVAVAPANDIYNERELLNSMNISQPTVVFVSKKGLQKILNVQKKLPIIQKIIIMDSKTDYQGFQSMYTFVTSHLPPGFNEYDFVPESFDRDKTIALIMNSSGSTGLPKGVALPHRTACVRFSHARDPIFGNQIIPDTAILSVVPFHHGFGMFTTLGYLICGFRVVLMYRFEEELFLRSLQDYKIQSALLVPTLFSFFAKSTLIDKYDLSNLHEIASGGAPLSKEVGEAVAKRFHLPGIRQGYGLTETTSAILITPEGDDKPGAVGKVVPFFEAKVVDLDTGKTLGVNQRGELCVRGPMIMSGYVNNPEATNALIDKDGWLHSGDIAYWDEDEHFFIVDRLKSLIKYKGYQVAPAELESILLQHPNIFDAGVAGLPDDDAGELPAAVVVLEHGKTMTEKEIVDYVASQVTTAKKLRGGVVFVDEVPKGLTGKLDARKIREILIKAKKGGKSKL
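Purified P. pyralis luciferase (10nM final) with 10uM D-luciferin and 10uM ATP (Km levels) in 50mM Tris acetate pH 7.5, 10mM Mg acetate, 0.01% Tween-20, 0.05% BSA; qHTS 6-point titration, ~60 µM downward; luminescence read.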
Rab9 promoter act: qHTS Assay for Rab9 Promoter Activators. Potency, µM (titrated, usually from 9.22 µM), inactives show at the top dose activation, negative = inhibition, usual class: activators. actives 2.8% (n = 320,000). Huh7 Rab9 promoter-luciferase reporter, luminescence, 24 h; note: % of control where 0% means no effect; nearly all actives have a fitted effect of over 60% in size
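Luciferase signal after 10 min detection reagent at ambient indicates Rab9 promoter upregulation; stably transfected Huh7 cells were treated 24 h with compound in DMSO at 37 °C, 5% CO2.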
SMN2 splice up: qHTS Assay for Enhancers of SMN2 Splice Variant Expression. actives 2.8% (n = 210,000). HEK293 SMN2-luciferase splicing reporter, luminescence, 30-36 h. Potency, µM (highest dose often 46.1 µM), for inactives: top-dose activity change, positive = activation, actives largely listed as activators. AID 1458, 2008; note: % of control where 0% means no effect; nearly all actives have a fitted effect of over 55% in size
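qHTS luciferase splicing reporter: luminescence rises when SMN2 exon 7 is included in transfected HEK293 cells. Compound exposure lasted 30-36 h at 37C, with 4.5 mM final sodium butyrate as control, followed by a ONE-Glo read.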
NPC1 prom act: qHTS Assay for NPC1 Promoter Activators; Huh7 NPC1 promoter luciferase reporter, 24 h; Potency, µM (highest dose often 9.22 µM), for inactives: at the top dose activation, hits mostly activators; actives 2.4% (n = 320,000); note: % of control where 0% means no effect; nearly all actives have a fitted effect of over 60% in size
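Stably transfected Huh7 (NPC1 promoter→luciferase), 1500 cells/well in Opti-MEM + 10% FBS, 2 h settle, then compound 24 h at 37 °C. Luminescence after 10 min with Amplite reagent.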
Numbers without * were called inactive; ? = inconclusive; . = no result shown. Calls come from the whole dose curve; as a rule, active = well fitted curve in the direction sought with a large enough effect; inconclusive = small, poorly fitted or top-dose-only effect, or another doubt; inactive = no such curve, though single readings can be large; an effect the other way counts as inactive or inconclusive. Potency is the fitted concentration of half-maximal effect.

SMILES	ELG1 genotoxic	ELG1 repair inh	FLuc counter	Rab9 promoter act	SMN2 splice up	NPC1 prom act
CCOC(=O)C1=CCN(Cc2ccccc2)CC1	-3.7%	-8.6%	-1.1%	8.8%	.	0.8%
COc1cc(OC)c(NC(=O)Cn2c(=O)c(C(F)(F)F)nc3ccccc32)cc1Cl	.	.	-0.3%	.	.	.
C/C(=N\Nc1nc(C)cc(C)n1)c1ccc(C)o1	1.1%	-5.0%	-15.1%	-3.5%	.	0.5%
CCN(CC(=O)Nc1ccc(N2CCOCC2)cc1)C(=O)COc1ccccc1OC	?	-1.5%	?	12.6%	19.1%	-0.1%
CN(C)S(=O)(=O)c1cccc(NC(=O)c2ccc(COc3ccccc3)cc2)c1	-13.5%	11.6µM*	?	-21.4%	.	-12.9%
CCCc1nc(NCC2CCCO2)c2nnn(Cc3ccccc3)c2n1 (stereo not given)	-3.7%	25.9µM*	0.1%	1.3%	-18.5%	-1.9%
O=S(=O)(Nc1ccc2nc(C(F)(F)F)[nH]c2c1)c1ccccc1	-12.7%	10µM*	3.7%	-8.4%	-44.5%	1.8%
CC(=O)Nc1ccc(-c2cn3cc(C)ccc3n2)cc1	?	?	1.9µM*	1µM*	4.47µM*	3.16µM*
Cc1nn(-c2ccccc2)c(C)c1C(=O)OCC(=O)N1c2ccccc2NC(=O)C1(C)C	-18.2%	18.4µM*	-0.1%	-4.2%	-2.1%	-4.9%
CCn1c(C)nc2cc(C(=O)NNC(=O)c3ccc(C)cc3)ccc21	?	?	?	?	.	26.4%
COC(=O)[C@@H]1C[C@@]2(O)[C@H](O)[C@H](O)[C@H](O)C[C@H]2N1Cc1ccc(N2CCN(C)CC2)cc1	.	.	.	.	-1.1%	.
Cc1c(C=O)c2cc(OCc3ccccc3)ccc2n1C	?	?	15.1µM*	3.98µM*	.	?
CCc1ccccc1N(C)C(=O)c1cc2c(Cl)nc3ccc(C)cc3c2s1	.	.	3.4%	.	3.9%	.
COc1ccc(C(=O)N2N=C(c3ccc(NS(C)(=O)=O)cc3)CC2c2cccs2)cc1 (stereo not given)	-5.7%	18.3µM*	-1.7%	1.1%	.	-3.7%
Nn1c(Nc2ccccc2)nc2sc3c(c2c1=O)CCCC3	10.4%	?	15.1µM*	-0.1%	?	1.9%
COc1cc(C(=O)N(Cc2cccnc2)c2nc3cc(C)c(C)cc3s2)cc(OC)c1OC	.	.	-0.3%	.	.	.
O=C(Nc1ccc(Br)c(C(F)(F)F)c1)c1ccccc1	2.0%	?	19µM*	-1.4%	-12.7%	-3.7%
O=C(CSCc1ccc(Cl)cc1)N1CCOCC1	10.0%	?	?	-4.2%	15.3%	10.8%
CCOc1ccc(N2CC(C(=O)N3CCCC3)CC2=O)cc1 (stereo not given)	3.9%	14.5%	0.1%	-6.5%	.	-5.1%
O=C(c1ccc2c(c1)OCCO2)N(Cc1cccnc1)c1nc2ccc(F)cc2s1	.	.	16.9µM*	.	.	.
COc1ccc(N=c2sc3ccccc3n2C)cc1	8.2µM*	?	6.01µM*	2.24µM*	?	2.51µM*
COc1ccc(CNC(=O)c2cc(COc3c(F)cccc3F)on2)cc1OC	-4.7%	?	-4.7%	-1.1%	.	-2.6%
Cc1ccnc(NC(=O)c2cccc(S(=O)(=O)N3CCCc4ccccc43)c2)c1	7.3µM*	?	4.78µM*	0.1%	.	0.1%
CC(/C=C\c1ccccc1)=C/C(=O)O	-3.4%	0.0%	2.6%	3.6%	.	-1.6%
N#C/C(=C(/O)c1cccc(F)c1)c1nc2ccccc2s1	9.0%	?	19µM*	?	.	?
SMILES	ELG1 genotoxic	ELG1 repair inh	FLuc counter	Rab9 promoter act	SMN2 splice up	NPC1 prom act
CCOC(=O)N1CCc2c(sc(NC(=O)c3ccc(Cl)s3)c2C(N)=O)C1	-9.9%	-13.4%	10.7µM*	2.4%	-92.3%	-0.7%
O=C(COc1ccc(C(=O)c2ccc(F)cc2)cc1)Nc1cccc(S(=O)(=O)N2CCOCC2)c1	-7.7%	23.1µM*	.	.	.	.
Cc1csc2c(N3CCN(C(=S)Nc4ccc(F)cc4F)CC3)ncnc12	0.5%	?	23.9µM*	-3.4%	.	-1.4%
CC(=O)Nc1ccc(/C=C/C(=O)c2ccc3c(c2)OCCO3)cc1	17.5%	7.6%	6.75µM*	8.4%	.	-0.6%
COc1cc(OC)cc(C(=O)N[C@H](C(=O)Nc2cc(C)cc(C)c2)C(C)C)c1	-2.1%	-12.3%	-1.1%	4.9%	.	-1.7%
CC(=O)Nc1ccc(NC(=O)Nc2ccccc2C)cc1	2.9%	?	?	4.2%	.	11.1%
CC(C)(C)c1ccc(NC(=O)COC(=O)C2CCCC2)cc1	-1.4%	?	10.7µM*	2.4%	.	-0.6%
CC(C)n1c(SCC(=O)Nc2nc3c(s2)CCCC3)nc2c1c(=O)n(C)c(=O)n2C	-11.0%	18.4µM*	8.0%	-5.5%	-69.2%	-1.4%
COc1ccccc1C(=O)N=c1sc2c(C)ccc(OC)c2n1C	?	0.0%	15.1µM*	26.4%	.	?
CC(C)(C)c1cc(Br)ccc1OCC(=O)Nc1ncn[nH]1	2.2%	12.0%	0.3%	-3.7%	-23.3%	-4.4%
CN1CCN(c2ccc(NC(=O)c3ccc4c(c3)OCCO4)cc2)CC1	4.61µM*	?	6.01µM*	3.16µM*	11.2µM*	2.24µM*
CCOc1ccccc1N(CC)C(=O)c1cc2c(=O)n(CC)c3ccccc3c2s1	.	.	-11.2%	.	-49.0%	.
Cc1ccc(C(=O)O/N=C(\N)c2ccc(C(F)(F)F)cn2)cc1	14.6%	?	2.13µM*	-5.2%	.	2.1%
Cc1ccc2[nH]cc(C(=O)NCc3cccs3)c(=O)c2c1	-3.0%	?	-13.1%	-1.7%	-24.3%	-6.7%
Cc1ccc(NC(=O)Nc2cccs2)c(Cl)c1	.	.	8.49µM*	.	6.4%	.
CCNC(=S)Nc1cc(-c2ccc(Cl)cc2)[nH]n1	-0.7%	2.2%	?	-12.9%	.	3.3%
Cc1nn2cc(-c3ccc(-c4ccccc4)cc3)nc2s1	0.82µM*	?	0.536µM*	?	?	0.631µM*
COc1ccc(/C=N\NC(=O)c2ccccc2)cc1COc1ccccc1	-10.3%	?	-20.0%	0.2%	.	-7.7%
CCCCC(=O)Nc1ccc2c(c1)oc1ccccc12	?	?	8.49µM*	3.55µM*	14.1µM*	?
Cc1ccc(OC(C)C(=O)Nc2cc(C)on2)cc1 (stereo not given)	-7.8%	4.7%	19µM*	-1.1%	.	-0.6%
COc1ccc(/C(=N/Nc2ncnc3ccccc23)C(=O)O)cc1	?	?	?	1.3%	.	2.3%
